Screening data from PubChem.
In the library only some 4.5% were active in any assay of this set; here they are far more common.
HDAC3 inhib = inhibitors of human histone deacetylase 3; O15379; recombinant HDAC3, fluorogenic peptide/trypsin coupled, fluorescence; inhibition, % at 8.3 µM; 320,000 tested, 0.15% active; AID 2718; in the data active means inhibition above about 26%, passing the limit was not always enough; inconclusive means no clear call, values can overlap the other calls
Rtt109 HAT inh = inhibitors of Candida albicans Rtt109/Vps75 histone acetyltransferase; purified Rtt109/Vps75, ThioGlo CoA-SH fluorescence, 4 h; inhibition, % at 34.9 µM; 330,000 tested, 0.16% active; AID 540336;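 active means inhibition of at least 50% in every replicate; inconclusive means best replicate reaches 50% inhibition but some replicates fall short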
Efflux pump mplx = inhibitors of Candida antifungal efflux pumps expressed in yeast | 330,000 tested, 0.44% active | AID 485275 | inhibition, % at 10 µM | S. cerevisiae Candida pump triplex, Nile Red efflux;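 active means plate passing quality check with inhibition over a set limit, or well fluorescence over plate mean plus 4 SD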;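 further: Nile Red retained in pooled yeast measured as flow cytometry median fluorescence; higher means more Nile Red kept so more efflux inhibition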
GRK2 inh = human GRK2 inhibition via aptamer displacement | AID 488847 | inhibition of aptamer binding, % at 10 µM | P25098 | bead flow cytometry, FAM-aptamer displacement from GRK2 | 330,000 tested, 0.59% active;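 active means inhibition of aptamer binding above 40%, roughly 3 SD of noise, on plates passing a quality check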;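 further: median bead fluorescence of bound FAM aptamer so fluorescent compounds give negative values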
ALR inh = blocks human ALR sulfhydryl oxidase activity. AID 485317. inhibition, % (concentration not given with the values). purified ALR, DTT oxidation, H2O2 HRP-luminol luminescence. P55789. 290,000 tested, 3.8% active;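 active means mean replicate inhibition above about 79%, with every replicate also reaching it, limit read from the data; inconclusive means only one of the two criteria met; inactive means mean below limit and not every replicate reaching it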
Target sequence (P55789 whole entry, looked up): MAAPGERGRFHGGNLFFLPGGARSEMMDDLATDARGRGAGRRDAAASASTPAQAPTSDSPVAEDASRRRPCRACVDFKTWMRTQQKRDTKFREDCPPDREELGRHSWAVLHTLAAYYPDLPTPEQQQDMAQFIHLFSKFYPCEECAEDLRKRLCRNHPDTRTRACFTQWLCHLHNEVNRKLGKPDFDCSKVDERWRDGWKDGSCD
Rce1 inhib = yeast Ras-converting enzyme inhibition. Q03530. yeast membranes, quenched prenylated peptide cleavage fluorescence. calls only. 290,000 tested, 0.27% active;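 active means fall in fluorescence gain of 50% or more versus controls, with final raw signal at or below 3038400; inconclusive means same 50% fall but final raw signal above 3038400; inactive means fall in fluorescence gain under 50%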
Target sequence (Q03530 whole entry, looked up): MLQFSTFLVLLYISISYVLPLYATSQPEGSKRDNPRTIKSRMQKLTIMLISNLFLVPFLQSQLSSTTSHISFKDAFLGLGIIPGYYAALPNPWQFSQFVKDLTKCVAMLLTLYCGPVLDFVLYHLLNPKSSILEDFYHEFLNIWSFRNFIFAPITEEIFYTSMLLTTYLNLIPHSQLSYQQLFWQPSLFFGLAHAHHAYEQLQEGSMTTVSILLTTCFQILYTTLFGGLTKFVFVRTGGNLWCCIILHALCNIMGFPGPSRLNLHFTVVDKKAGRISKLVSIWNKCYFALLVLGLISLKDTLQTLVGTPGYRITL
A number is an active result; i = inactive; ? = inconclusive; nt = not tested or not shown; + = active, no number.

SMILES	HDAC3 inhib	Rtt109 HAT inh	Efflux pump mplx	GRK2 inh	ALR inh	Rce1 inhib
CC1(C)CC(=O)C(C(C2=C(O)CC(C)(C)CC2=O)c2ccc(O)c([N+](=O)[O-])c2)=C(O)C1	?	i	i	i	97.4	i
Cc1ccc(-n2c(C)cc(/C=C3\SC(=O)NC3=O)c2C)cc1	nt	i	i	i	i	i
CCN(CC)S(=O)(=O)c1ccc(S(=O)(=O)N(CC(=O)Nc2ccccc2)CC2CCCO2)cc1 (stereo not drawn)	i	i	i	i	98	i
Cc1ccc(NC2CCCN(C(=O)Cc3nonc3C)C2)cc1C (stereo not drawn)	i	i	i	i	99.2	i
Cc1ccccc1C(=O)Nc1ccc(N2CCCC2)cc1	i	i	i	i	92.3	i
CCOC(=O)c1ccc(Oc2cn[nH]c2-c2ccc(O)cc2O)cc1	i	i	i	i	?	i
Cn1c(SCC(=O)Nc2ccccc2F)nc2c(c1=O)SCC2	i	i	i	i	88	i
O=C(Nc1ccc(O)cc1)N1CCOCC1	i	i	i	i	99	i
CC(=O)Nc1ccc(NC(=O)C(C)OC(=O)c2ccc3c(c2)OCCO3)cc1 (stereo not drawn)	nt	i	i	i	nt	i
Cc1nc(C)c(-c2ccc(SCC(=O)Nc3ccc(C)c(Cl)c3)nn2)s1	i	i	i	i	i	i
CCC(CC)C(=O)N1CCN(Cc2nc3ccccc3c(=O)[nH]2)CC1	i	i	i	i	i	i
COc1ccccc1C(=O)NC(=O)CSc1ccc(C)c(C)c1	i	i	i	i	97	nt
COC(=O)c1sc(-c2ccc(C(C)(C)C)cc2)cc1NC(=O)c1ccccc1C(=O)O	i	i	i	i	91.6	i
N#CCC(=O)Nc1ccc(C(=O)OCC(=O)N(C2CCCCC2)C2CCCCC2)cc1	i	i	i	i	i	i
NCCN1C(=O)S/C(=C\c2ccc3c(c2)OCO3)C1=O	nt	i	i	i	92	i
COCCN(C(=O)COC(=O)c1cc2c(s1)CCC2)c1c(N)n(Cc2ccccc2)c(=O)[nH]c1=O	i	i	i	98	i	i
CCN(CCCNC(=O)C1CCN(S(=O)(=O)CC)CC1)c1ccccc1	i	i	i	i	99	i
CCOc1ccc(N(CC(=O)N2CCN(c3ccc(F)cc3)CC2)S(=O)(=O)c2c(C)noc2C)cc1	i	i	i	i	i	i
Cc1nc(-c2ccc3c(c2)OCO3)cs1	i	i	i	i	i	i
CN(C)c1ccc(C2N(c3ccc(F)cc3)C(=O)C3CCCN32)cc1 (stereo not drawn)	i	i	i	i	97	i
O=C(NC(=S)N1CCCc2ccccc21)c1ccc(Cl)cc1	i	i	i	i	i	nt
CCn1c(N)c(C(=O)NCc2ccco2)sc1=S	i	i	i	i	nt	i
O=C1c2ccccc2NC(c2ccccc2O)N1O (stereo not drawn)	i	i	i	i	91.1	i
O=C(NCc1cccs1)C1CCN(S(=O)(=O)c2cccc3cccnc23)CC1	i	i	i	i	95	i
O=C(CN(C1CCCCC1)S(=O)(=O)c1ccccc1)N1CCCC1	i	i	i	i	i	i
SMILES	HDAC3 inhib	Rtt109 HAT inh	Efflux pump mplx	GRK2 inh	ALR inh	Rce1 inhib
CCOC(=O)C1C(=O)NC(C(=O)OCC)(C(=O)OCC)C1C(C)CC (stereo not drawn)	nt	i	nt	nt	nt	nt
CCC(C(=O)O)n1c2ccccc2c2cn[nH]c(=O)c21 (stereo not drawn)	i	i	i	i	nt	i
O=C(CCCn1nnnc1CN1CCOCC1)N1CCN(c2ccccc2F)CC1	i	i	i	i	i	i
Cc1c(CCOC(=O)C23CC4CC(CC(C4)C2)C3)sc[n+]1Cc1ccccc1	i	i	i	i	i	i
O=C(Nc1ccccc1)c1ccccc1NC(=O)c1ccccc1[N+](=O)[O-]	i	50	i	i	i	nt
Cn1c(-c2cccc([N+](=O)[O-])c2)cnc1NCc1ccc(C#N)cc1	i	i	i	i	98.6	i
CN(C)c1ccc(/C=C/C(=O)c2ccc(O)cc2)cc1	nt	i	nt	nt	nt	nt
CC(=O)C1=C(C)NC(SCc2cccc3ccccc23)=C(C#N)C1c1ccco1 (stereo not drawn)	i	i	i	i	99.3	i
CCOC(=O)c1c(NC(=O)c2cccc(N3C(=O)CCC3=O)c2)sc(C)c1C	i	i	i	i	i	+
COCCNC(=O)C(c1ccc(O)cc1)N(Cc1ccccc1)C(=O)CCC(=O)Nc1ccccn1 (stereo not drawn)	i	58.2	i	i	i	i
CCc1c(O)nc(SCC(=O)Nc2ccccc2)n(-c2ccccc2)c1=O	i	i	i	i	99	i
COc1ccc(/C=C/c2nc3ccccc3n2C)cc1	i	i	i	i	i	+
Cc1cnc(CN2CCc3c([nH]c4ccccc34)C2C2CCCCC2)[nH]1 (stereo not drawn)	i	i	i	i	i	i
Cc1cccc(NC(=S)N/N=C/c2cccc(O)c2)c1C	nt	i	i	i	nt	i
CC(C)(C)C(=O)C[n+]1ccc(C(N)=O)cc1	i	i	i	i	i	+
CCn1nc(C)c(CNC(=O)c2ccc(OC3CCN(Cc4ccccn4)CC3)cc2)c1C	i	i	i	i	i	i
C=CCN1CCN(C(=O)c2cc3c(s2)CCC(CC)C3)CC1 (stereo not drawn)	i	i	i	i	i	i
O=S(=O)(N/N=C\c1ccc2c(c1)OCO2)c1ccc(F)cc1	i	i	i	i	86	i
Oc1ccc(N2CCN(c3ncnc4sc5c(c34)CCC5)CC2)cc1	i	i	i	i	99	i
Cc1ccc(-n2c(SCC(=O)N3CC(=O)Nc4ccccc43)nc3ccccc3c2=O)cc1	i	i	i	i	98	i
COC(=O)c1sc(-c2ccc(Cl)cc2)cc1NC(=O)c1ccccc1C(=O)O	i	i	i	i	97.3	i
O=S(=O)(c1cccc(-c2csc(-c3cccnc3)n2)c1)N1CCCCC1	i	i	i	i	97.9	i
COc1ccc(C(=O)/C=C/c2ccc(O)cc2)cc1	i	i	i	i	98	i
CCCOc1ccc(/C=N/NC(=O)CSc2ccccn2)cc1OC	i	i	i	i	nt	i
CC(C)(C)c1nnc2sc(SCC(=O)c3ccccc3)nn2c1=O	i	i	i	i	98.4	i
SMILES	HDAC3 inhib	Rtt109 HAT inh	Efflux pump mplx	GRK2 inh	ALR inh	Rce1 inhib
COc1ccc(NC(=O)C2CCCN2c2ccc(OC)c(OC)c2)cc1OC (stereo not drawn)	i	i	i	i	99.0	i
CC(C)(C)OC(=O)N1CCN(C(=O)c2nc[nH]c2C(=O)N2CCN(c3ccccc3)CC2)CC1	i	i	i	i	i	nt
Cc1cccc(OCC(=O)N/N=C/c2ccc(N(C)C)cc2)c1	i	i	i	i	98	i
NCCCC[C@@H]1NC(=O)[C@H](CCC(=O)O)NC(=O)c2cc([N+](=O)[O-])cc(I)c2SC[C@@H](C(=O)NCC(N)=O)NC1=O	i	i	i	i	nt	i
CCOc1ccc(S(=O)(=O)N2CCOCC2)cc1NC(=O)CSCc1ccc(C)cc1	i	i	i	i	i	nt
Cc1cc(-c2ccc(S(=O)(=O)N3CCN(c4cccc(C)c4C)CC3)s2)on1	i	i	i	i	i	i
